Tau FP inhib: blocks human tau fibril formation measured by polarization; Potency, µM (top dose mostly 57.7 µM), without a hit: at the top dose activity, negative = inhibition, actives largely listed as inhibitors; K18 P301L tau heparin fibrillization, Alexa594 FP, 6 h; 280,000 tested, 0.39% active; P10636; further: potency means the concentration at half of the fitted maximal effect; nearly all actives have a fitted effect of over 55% in size
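Heparin (20 uM) drove fibril formation of recombinant tau K18 P301L, 15 uM unlabeled with 0.24 uM Alexa 594 label, for 6 hr at 37 C in 100 mM sodium acetate pH 7. Fluorescence polarization (555/632 nm) read 1 hr after 30 uM ThT.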
Tau fluor cs: counter-screen for tau fibril formation inhibitors; tau K18 P301L Alexa594 fluorescence, heparin fibrillization; Potency, µM (highest dose often 57.7 µM), for inactives: at the top dose activity change, negative = decrease; 280,000 tested, 0.93% active; AID 1463; further: potency means the concentration at half of the fitted maximal effect; nearly all actives have a fitted effect of over 55% in size
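Human tau K18 P301L (15 uM unlabeled, 0.24 uM Alexa 594-labeled) in 100 mM sodium acetate pH 7 with 20 uM heparin, 6 hr at 37 C. ThT 30 uM added, 1 hr ambient; Alexa 594 FP and total fluorescence read at 555/632 nm.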
USP1 inh: blocks the human USP1/UAF1 deubiquitinase complex; O94782; recombinant USP1/UAF1, Ub-Rhodamine cleavage fluorescence; Potency, µM (series often up to 57.1 µM), without a hit: at the highest dose activity change, negative = inhibition, usual class: inhibitors; 390,000 tested, 0.23% active; further: potency means the concentration at half of the fitted maximal effect; nearly all actives have a fitted effect of over 60% in size
Target sequence (O94782 whole entry, looked up): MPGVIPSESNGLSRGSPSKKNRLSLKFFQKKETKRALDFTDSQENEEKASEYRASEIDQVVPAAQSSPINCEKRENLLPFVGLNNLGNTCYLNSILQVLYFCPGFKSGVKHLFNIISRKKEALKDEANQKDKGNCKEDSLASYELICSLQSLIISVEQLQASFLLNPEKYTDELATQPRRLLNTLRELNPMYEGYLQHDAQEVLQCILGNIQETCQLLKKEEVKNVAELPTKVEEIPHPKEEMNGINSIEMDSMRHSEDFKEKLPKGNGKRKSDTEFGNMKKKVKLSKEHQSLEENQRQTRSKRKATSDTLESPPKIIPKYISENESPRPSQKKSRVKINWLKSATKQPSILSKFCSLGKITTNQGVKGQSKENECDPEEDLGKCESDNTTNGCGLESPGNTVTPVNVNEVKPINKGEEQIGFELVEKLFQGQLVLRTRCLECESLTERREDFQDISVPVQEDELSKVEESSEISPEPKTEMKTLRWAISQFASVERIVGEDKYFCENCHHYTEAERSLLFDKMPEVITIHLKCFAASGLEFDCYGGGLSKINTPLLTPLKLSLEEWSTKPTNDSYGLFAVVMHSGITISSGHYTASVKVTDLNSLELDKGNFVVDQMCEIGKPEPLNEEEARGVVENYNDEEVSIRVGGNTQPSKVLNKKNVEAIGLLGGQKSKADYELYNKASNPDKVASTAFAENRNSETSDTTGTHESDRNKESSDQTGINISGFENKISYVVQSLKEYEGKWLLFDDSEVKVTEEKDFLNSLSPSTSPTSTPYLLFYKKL
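High-throughput fluorogenic screen: 1nM USP1/UAF1 complex, Ub-Rho substrate 150nM final, 50mM HEPES pH 7.8 with 0.5mM EDTA, 0.1 mg/ml BSA, 1mM TCEP and 0.01% Tween-20.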
Coupling enz: counter-screen for Giardia aldolase inhibitors: coupling enzyme system. coupling enzyme system counterscreen, AmpLite Red fluorescence. activity change, negative = inhibition, % at 58.2 µM, hits read low. 290,000 tested, 0.67% active. AID 2472; in the data active means activity change below about -30%
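Counterscreen of the coupled detection system alone, without aldolase: glyceraldehyde-3-phosphate coupling enzymes plus AmpLite Red readout. Compounds at 57.5 uM final, 10 min RT preincubation, 20 min RT reaction, fluorescence 525/598 nm.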
Tau fibril ThT: inhibitors of human tau fibril formation, thioflavin T binding; P10636; recombinant tau K18 P301L, heparin-induced fibrillization, ThT fluorescence; Potency, µM (top dose mostly 57.4 µM), for the others: at the top dose activity, negative = inhibition, most hits filed as inhibitors; 270,000 tested, 2.1% active; further: potency means the concentration at half of the fitted maximal effect; nearly all actives have a fitted effect of over 55% in size
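Using a mix of unlabeled (15 uM) and Alexa 594-labeled (0.24 uM) tau K18 P301L, heparin-triggered fibrillization over 6 hr at 37 C was scored by ThT fluorescence.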
The depositor's hits bear a star; [ ] = dose if it differs, or a comment. Hits are enriched below; roughly 2.3% of the tested compounds scored in any of these assays. Unless noted, the call rests on the fitted dose curve; in most records, active means well fitted curve in the direction sought with a large enough effect; inconclusive means small, poorly fitted or top-dose-only effect, or another doubt; inactive means no such curve, though single readings can be large; an effect the other way counts as inactive or inconclusive. On the % scale 0 is the no-effect control and ±100 the full control effect.

What do the screens show for `CC1=C(O)C(=O)C=C2C1=CC=C1[C@]2(C)CC[C@@]2(C)C3C[C@](C)(C(=O)O)CC[C@@]3(C)CC[C@@]12C` (stereo partly specified)?
Tau FP inhib: inconclusive; Tau fluor cs: inconclusive; Coupling enz: 2; Tau fibril ThT: inconclusive

What do the screens show for `O=C1NC(=S)N(Cc2ccco2)C(=O)/C1=C\c1cccs1`?
Tau FP inhib: inconclusive; Tau fluor cs: inconclusive; Coupling enz: -3; Tau fibril ThT: 13µM*

How did COc1ccc(C(=O)NCCn2cc(SC(C)c3ccccc3)c3ccccc32)cc1OC (stereo unspecified) do in these assays?
Tau FP inhib: inconclusive; Tau fluor cs: inconclusive; USP1 inh: -13%; Tau fibril ThT: inconclusive

What do the screens show for `O=C(/C=C/c1ccccc1)NC(NC(=S)Nc1cccc2cccnc12)C(Cl)(Cl)Cl` (stereo unspecified)?
Tau FP inhib: inconclusive; Tau fluor cs: -22%; Coupling enz: -6; Tau fibril ThT: 5%

Results for CCn1c(O)c(N=Nc2cccc(S(=O)(=O)N3CCOCC3)c2)c(=O)n(CC)c1=S ?
Tau FP inhib: 3%; Tau fluor cs: -21%; USP1 inh: -9%; Coupling enz: 1; Tau fibril ThT: inconclusive

Results for COc1ccc(Cn2c(N)c(C(=O)NCc3ccco3)c3nc4ccccc4nc32)cc1 ?
Tau FP inhib: -6%; Tau fluor cs: inconclusive; USP1 inh: -6%; Coupling enz: -5; Tau fibril ThT: 20µM*

What do the screens show for `CCCCNC(=O)c1c(N)n(Cc2ccc3c(c2)OCO3)c2nc3ccccc3nc12`?
Tau FP inhib: -20%; Tau fluor cs: inconclusive; USP1 inh: 28µM*; Coupling enz: -13; Tau fibril ThT: inconclusive

Results for CC(C)OCCCNC(=O)c1c(N)n(CC2CCCO2)c2nc3ccccc3nc12 (stereo unspecified) ?
Tau FP inhib: 2%; Tau fluor cs: -16%; USP1 inh: 28µM*; Coupling enz: -47*; Tau fibril ThT: inconclusive

How did CCOC(=O)c1cc(CC)sc1/N=C/c1c(O)[nH]c(=S)[nH]c1=O do in these assays?
Tau FP inhib: -16%; Tau fluor cs: -4%; USP1 inh: inconclusive; Coupling enz: -88*; Tau fibril ThT: -17%

How did C=C1C(=O)O[C@@H]2C[C@@H](C)[C@H]3C=CC(=O)[C@]3(O)C[C@@H]12 do in these assays?
Tau FP inhib: inconclusive; Tau fluor cs: -4%; USP1 inh: inconclusive; Coupling enz: -2; Tau fibril ThT: 16µM*

Results for CN(C)c1ccc(/C=C/c2cc[n+](C)c3ccccc23)cc1 ?
Tau FP inhib: 6%; Tau fluor cs: 13%; USP1 inh: -26%; Coupling enz: -42*; Tau fibril ThT: 16%

How did COc1ccccc1C(=O)Nc1ccc2nc(SCC(=O)N3CCCc4ccccc43)sc2c1 do in these assays?
Tau FP inhib: inconclusive; Tau fluor cs: -24%; USP1 inh: -12%; Tau fibril ThT: -10%

How did Cc1[nH]n(-c2ccccc2)c(=O)c1C(c1cccc([N+](=O)[O-])c1O)c1c(C)[nH]n(-c2ccccc2)c1=O do in these assays?
Tau FP inhib: -9%; Tau fluor cs: inconclusive; USP1 inh: -8%; Coupling enz: -11; Tau fibril ThT: 7.9µM*

What do the screens show for `COc1cc2c(cc1OC)-c1c(O)c(OC)cc3c1[C@H](C2)N(C)CC3`?
Tau FP inhib: 11µM*; Tau fluor cs: inconclusive; Coupling enz: -26; Tau fibril ThT: 5µM*

What do the screens show for `CN1C(=O)C(=Cc2ccccc2OCCOc2ccc([N+](=O)[O-])cc2)C(=O)N(C)C1=O`?
Tau FP inhib: inconclusive; Tau fluor cs: inconclusive; USP1 inh: inconclusive; Coupling enz: 0; Tau fibril ThT: 10µM*

Results for CCCc1cc2c(n1Cc1ccco1)C(C)C1CN(C(=O)c3ccccc3)C(C)(C(=O)OC)C21 (stereo unspecified) ?
Tau FP inhib: inconclusive; Tau fluor cs: -12%; Coupling enz: -10; Tau fibril ThT: 22µM*

What do the screens show for `COc1ccc(CN2CCc3nc(N4CCN(c5ccc(F)cc5)CC4)ncc3C2)c(OC)c1OC`?
Tau FP inhib: -1%; Tau fluor cs: -17%; USP1 inh: -10%; Tau fibril ThT: inconclusive

How did COCCCn1c(N)c(C(=O)NCCC(C)C)c2nc3ccccc3nc21 do in these assays?
Tau FP inhib: 0%; Tau fluor cs: inconclusive; USP1 inh: 22µM*; Coupling enz: -46*; Tau fibril ThT: inconclusive

What do the screens show for `CC(=O)/C=C/c1ccccc1`?
USP1 inh: -16%

How did CN1CC[C@]2(C)c3cc(O)ccc3N(C)[C@@H]12 do in these assays?
Coupling enz: -69*

Results for COc1ccc(CN2CCN(c3ncnc4sc5c(c34)CCCC5)CC2)cc1F ?
Tau FP inhib: 1%; Tau fluor cs: -12%; USP1 inh: -4%; Tau fibril ThT: inconclusive

What do the screens show for `CC#C[C@]1(O)CC[C@H]2C3C=C(C)C4=CC(=O)C=C[C@]4(C)[C@H]3[C@@H](O)C[C@@]21C` (stereo partly specified)?
Coupling enz: -8

What do the screens show for `Cc1ccc(NC(=O)COc2ccc(-c3nn(C)c(=O)c4ccccc34)cc2)c(C)c1`?
Tau FP inhib: -1%; Tau fluor cs: -10%; USP1 inh: inconclusive; Tau fibril ThT: -9%

Results for COc1ccc(CNC(=O)CSCc2cnn(-c3ccccc3)c2-n2cccc2)cc1OC ?
Tau FP inhib: 12%; Tau fluor cs: -11%; USP1 inh: inconclusive; Tau fibril ThT: -12%

What do the screens show for `CCC12CN3CC(CC)(CN(C1)C3c1ccccn1)C2=O` (stereo unspecified)?
Tau FP inhib: -4%; Tau fluor cs: -2%; USP1 inh: inconclusive; Tau fibril ThT: -2%

How did CCN(CC)C(=O)c1c(C)[nH]c(=S)c(C#N)c1-c1ccco1 do in these assays?
Tau FP inhib: -9%; Tau fluor cs: -7%; USP1 inh: -17%; Coupling enz: -30; Tau fibril ThT: inconclusive

How did CN(C)C1CSSSC1 do in these assays?
Coupling enz: 0

Results for Cc1cc(C=C2C(=O)N(C)C(=S)N(C)C2=O)c(C)n1C1CCCC1 ?
Tau FP inhib: inconclusive; Tau fluor cs: inconclusive; USP1 inh: -20%; Coupling enz: -3; Tau fibril ThT: 25µM*

Results for CN1C[C@H](C(=O)N[C@@]2(C)O[C@@]3(O)C4CCCN4C(=O)C(Cc4ccccc4)N3C2=O)C[C@H]2c3cccc4[nH]cc(c34)C[C@H]21 (stereo partly specified) ?
Tau FP inhib: 3%; Tau fluor cs: inconclusive; Coupling enz: 5; Tau fibril ThT: -2%

What do the screens show for `COc1ccc(C(=O)Nc2ccc(-c3cc(C(F)(F)F)nn3-c3ccccc3)cc2)cc1OC`?
Tau FP inhib: inconclusive; Tau fluor cs: inconclusive; USP1 inh: -25%; Tau fibril ThT: 8%

Source: PubChem
